# PubChem BioAssay (NCATS)
# Where “and” joins values, the source holds several entries; their conditions need not be identical. Equal values may be shown once. Records with an inconclusive call do not appear. Entries that show only a call come without a potency. Unmarked numbers belong to inactive results. Calls of active or inactive are those of the source. The call rests on the fitted dose curve; in most records, active means well fitted curve in the direction sought with a large enough effect; inconclusive means small, poorly fitted or top-dose-only effect, or another doubt; inactive means no such curve, though single readings can be large; an effect the other way counts as inactive or inconclusive. Peptide text beside a SMILES is read from it.
# Tests used:
# [1] = target: Cellular tumor antigen p53 (Homo sapiens) (UniProt P04637); assay: Primary qHTS for small molecule compounds that upregulate eGFP-tagged delta133p53alpha (in N-terminal) cells. (AID 2060322); settings: NCI-H358 eGFP-delta133p53alpha fluorescence, 24 h; activation: stronger effect = higher value; further: nearly all actives have a fitted effect of over 75% in size; further: potency means the concentration at half of the fitted maximal effect; on activation: series mostly up to about 56 µM
# Sequence of Cellular tumor antigen p53 (Homo sapiens) (P04637 whole entry, looked up): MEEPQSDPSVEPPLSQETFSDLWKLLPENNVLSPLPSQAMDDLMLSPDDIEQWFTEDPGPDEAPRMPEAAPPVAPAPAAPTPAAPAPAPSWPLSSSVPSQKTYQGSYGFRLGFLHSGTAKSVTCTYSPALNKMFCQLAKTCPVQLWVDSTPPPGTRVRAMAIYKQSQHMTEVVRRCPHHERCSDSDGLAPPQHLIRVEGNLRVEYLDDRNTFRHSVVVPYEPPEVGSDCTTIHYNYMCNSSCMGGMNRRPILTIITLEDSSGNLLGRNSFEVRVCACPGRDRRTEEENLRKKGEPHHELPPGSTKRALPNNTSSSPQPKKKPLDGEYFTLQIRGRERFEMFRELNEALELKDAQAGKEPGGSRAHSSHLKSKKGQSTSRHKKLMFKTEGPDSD
# Summary of the method: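 NCI-H358 cells pre-induced 24 h with 10 ng/ml doxycycline to express N-terminal eGFP-delta133p53alpha, then dosed 24 h at 37C without doxycycline; fixed, Hoechst-stained, GFP intensity by laser scanning cytometry, normalized to DMSO (0%) and 57.5 uM 5-azacytidine (100%).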
# [2] = target: Aldehyde dehydrogenase, mitochondrial (Homo sapiens) (UniProt P05091); assay: qHTS for Inhibitors of the Aldehyde Dehydrogenase Family (ALDH2) Primary screen (AID 2061308); further: nearly all actives have a fitted effect of over 55% in size
# [3] = target: Retinaldehyde dehydrogenase 3 (Homo sapiens) (UniProt P47895); assay: qHTS for Inhibitors of the Aldehyde Dehydrogenase Family (ALDH1A3) Primary screen (AID 2061315)
SMILES,activation [1],Potency [2],Potency [3],Potency [1],"activity change, negative = inhibition [2]","activity change, negative = inhibition [3]"
C[C@@H]1CC[C@]2(C(=O)O)CC[C@]3(C)C(=CCC4[C@@]5(C)CC[C@H](O)[C@](C)(C(=O)O)C5CC[C@]43C)C2[C@]1(C)O (stereo partly specified),8.4%,inactive,inactive,–,–,–
CC1=CCC2C(C)(CO)CCCC2(C)C1CC12OC1C(O)C(CO)=CC2O (stereo unspecified),12.2%,inactive,inactive,–,–,–
CC1(CO)CC(O)C2(C)CCC3(C)C(=CCC4C5(C=O)CCC(OC6OC(C(=O)O)C(O)C(O)C6OC6OC(C(=O)O)C(O)C(O)C6O)C(C)(C)C5CCC43C)C2C1 (stereo unspecified),-10.7%,inactive,inactive,–,–,–
C[C@H]1CC[C@@H]2N(C1)C[C@@H]1[C@H]([C@@H](O)[C@H](O)[C@]3(O)[C@H]1C[C@@]14OC5(O)[C@@H](C[C@@H](O)[C@@H]31)[C@]4(C)CC[C@@H]5O)[C@]2(C)O,0%,inactive,inactive,–,–,–
C=C(C)C(=O)OC1CC(CO)CCC/C(CO)=C/C2OC(=O)C(=C)C21 (stereo unspecified),–,inactive,inactive,14.8 µM (active),–,–
CC(O)C1CCC2C3CCC4CC(OC5OC(C(=O)O)C(O)C(O)C5O)CCC4(C)C3CCC12C (stereo unspecified),-17%,inactive,inactive,–,–,–
C/C=C(\C)C(=O)O[C@H]1C[C@](C)(O)[C@H]2CC=C(C)[C@H]2[C@@H]2OC(=O)[C@H](C)[C@H]21,-15.2%,inactive,inactive,–,–,–
OC[C@H]1O[C@@H](OC[C@H]2O[C@@H](OC/C=C/c3ccccc3)[C@H](O)[C@@H](O)[C@@H]2O)[C@@H](O)[C@@H]1O,20.5%,inactive,inactive,–,–,–
COc1cc(O[C@@H]2O[C@H](CO)[C@@H](O)[C@H](O)[C@H]2O)c(CCC(=O)OC[C@H]2O[C@@H](Oc3cc(OC)c(C4OC(=O)C(C)(O)C4O)cc3CCC(=O)O)[C@H](O)[C@@H](O)[C@@H]2O)cc1C1OC(=O)C(C)(O)C1O (stereo partly specified),-6.11%,inactive,inactive,–,–,–
O=C(CC1C(=O)Nc2ccccc21)OC[C@H]1O[C@@H](OCCc2ccc(O)cc2)[C@H](O)[C@@H](O)[C@@H]1O (stereo partly specified),0%,inactive,inactive,–,–,–
CC1(C)CC[C@]2(C(=O)O[C@@H]3O[C@H](CO)[C@@H](O)[C@H](O)[C@H]3O)CC[C@]3(C)C(=CCC4[C@@]5(C)CC[C@H](O[C@H]6O[C@H](CO)[C@@H](O)[C@H](O[C@@H]7O[C@H](CO)[C@@H](O)[C@H](O)[C@H]7O)[C@H]6O)C(C)(C)C5CC[C@]43C)[C@@H]2C1 (stereo partly specified),15.3%,inactive,inactive,–,–,–
C/C(=C/CO)CCC1C(C)CCC2C(C)(C)CCCC12C (stereo unspecified),-9.92%,inactive,inactive,–,–,–
C[C@@H]1C[C@H](O)/C=C/[C@H](O)[C@@H](O)CC(=O)O1,-9.92%,inactive,inactive,–,–,–
CC#CCn1c(N2CCCC(N)C2)nc2c1c(=O)n(Cc1nc(C)c3ccccc3n1)c(=O)n2C (stereo unspecified),5.67%,inactive,inactive,–,–,–
CC(C)c1ccc2c(c1)C(O)CC1C(C)(CO)CCCC21C (stereo unspecified),-12.5%,inactive,inactive,–,–,–
CCCCCCc1cccc(NC(=O)[C@H](N)CCP(=O)(O)O)c1,1%,inactive,inactive,–,–,–
CC1(C)CCCC2(C)c3c4c(c(=O)oc(=O)c3=CCC12)=CCC1C(C)(C)CCCC41C (stereo unspecified),-8.04%,inactive,inactive,–,–,–
CCOC(=O)N1CCC(N2CCC[C@@H](NC(=O)c3ccccc3C)C2)CC1,-2.86%,inactive,inactive,–,–,–
COc1ccc(-n2c(=O)[nH]c3cc(C(=O)NCc4ccc(Cl)cc4)sc3c2=O)nc1OC,-16.1%,inactive,inactive,–,–,–
CC1(C)CC[C@]2(C(=O)O)CC[C@]3(C)C(=CCC4[C@@]5(C)C(=O)C[C@H](O)[C@@](C)(CO)C5CC[C@]43C)[C@@H]2C1 (stereo partly specified),-11.5%,inactive,inactive,–,–,–
C[C@@H]1O[C@@H](O[C@H]2[C@H](O[C@H]3[C@H](O[C@H]4CC[C@@]5(C)C(CC[C@]6(C)C5CC=C5[C@@H]7CC(C)(C)C[C@@H](O)[C@]7(C)CC[C@]56C)C4(C)C)O[C@H](C(=O)O)[C@@H](O)[C@@H]3O)O[C@H](C(=O)O)[C@H](O)[C@@H]2O)[C@H](O)[C@H](O)[C@H]1O (stereo partly specified),-16.8%,inactive,inactive,–,–,–
N#CC1C(=O)Nc2scc(-c3ccc(-c4ccccc4O)cc3)c2C1=O (stereo unspecified),17%,inactive,inactive,–,–,–
C=C1CC[C@@H]2C(C)(C)CCC[C@@]2(C)[C@@H]1CC/C(=C/C(=O)OC)COC(C)=O,-31.3%,inactive,inactive,–,–,–
CC1(C)CCCC2(C)C1C(=O)C=C(C(=O)O)C2(O)C(=O)O (stereo unspecified),41.2%,inactive,inactive,–,–,–

SMILES,activation [1],Potency [2],Potency [3],Potency [1],"activity change, negative = inhibition [2]","activity change, negative = inhibition [3]"
C[C@@H]1CCC2C(C)(C)[C@H](O)[C@H](O)C[C@]2(C)[C@@]12Cc1c(O)cc3c(c1O2)CN(CCCC(=O)O)C3=O (stereo partly specified),-3.05%,inactive,inactive,–,–,–
CC(=O)OC(C)(C)/C=C/C(=O)[C@](C)(O)[C@H]1C(O)C[C@@]2(C)[C@@H]3CC=C4[C@@H](C=C(O[C@@H]5O[C@H](CO)[C@@H](O)[C@H](O)[C@H]5O)C(=O)C4(C)C)[C@]3(C)C(=O)C[C@]12C (stereo partly specified),22.3%,inactive,inactive,–,–,–
CC1=C2C(=O)O[C@@H](c3ccoc3)[C@]2(C)CCC1,-11.6% and -7%,inactive,inactive,–,–,–
C=C1C(OC(=O)/C(C)=C\C)[C@@]23CCC4[C@@](C)(CCC[C@@]4(C)C(=O)O)C2CC[C@H]1C3OC(C)=O (stereo partly specified),-28.2%,inactive,inactive,–,–,–
CN[C@H](C(=O)N[C@H](C(=O)N(C)[C@H](/C=C(\C)C(=O)O)C(C)C)C(C)(C)C)C(C)(C)c1ccccc1,15.8%,inactive,inactive,–,–,–
CC1(C)CC2C(C1)C(C)(O)C13CC1(COC3=O)C2O (stereo unspecified),8.93%,inactive,inactive,–,–,–
COc1cc(F)c(C(C)C)cc1-c1ccc(C(F)(F)F)cc1CN1C(=O)OC(c2cc(C(F)(F)F)cc(C(F)(F)F)c2)C1C (stereo unspecified),-6.68%,inactive,inactive,–,–,–
CSCC[C@H](NC(=O)[C@H](CO)NC(=O)[C@H](CCC(=O)O)NC(C)=O)C(=O)N[C@H](C=O)CC(=O)O (Ac-ESMD-aldehyde),12.3%,–,–,–,-17.2% [at 11.2 µM],-13.4% [at 11.2 µM]
CC(=O)Nc1ccc(S(=O)(=O)Nc2cc(C)on2)cc1,11.9%,inactive,inactive,–,–,–
C=C1CC[C@@H]2[C@](C)(CO)[C@H](O)CC[C@@]2(C)[C@@H]1C/C=C1/C(=O)OCC1OC(=O)/C(=C/CO)C(O)C[C@@H]1C(=C)CC[C@@H]2[C@](C)(CO)[C@H](O)CC[C@]21C (stereo partly specified),13%,inactive,inactive,–,–,–
CC(=O)O[C@@H]1CC[C@@]2(C)[C@H](CC[C@@H]3[C@@H]2C[C@H](OC(C)=O)[C@]2(C)[C@@H](C(C)=O)CC[C@@H]32)C1,5%,inactive,inactive,–,–,–
O=C(O[C@H]1[C@@H]2C=CO[C@@H](O[C@@H]3O[C@H](CO)[C@@H](O)[C@H](O)[C@H]3O)[C@@H]2[C@@]2(CO)O[C@@H]12)c1ccccc1,10.7%,inactive,inactive,–,–,–
C=C(C)C(=O)O[C@H]1C[C@@](C)(OC(C)=O)[C@@]2(O)CC[C@@](C)(O)[C@H](OC(C)=O)[C@@]23OC(=O)C(COC)=C13,-9.16%,inactive,inactive,–,–,–
CCC/C=C/C=C/C1CC(O)C2(O)C(=O)OCC12 (stereo unspecified),6.11%,inactive,inactive,–,–,–
Nc1c(NC/C=C\COc2cc(CN3CCCCC3)ccn2)c(=O)c1=O,-10.3%,inactive,inactive,–,–,–
C[C@H](/C=C/[C@@]1(O)[C@H](C)CC(=O)CC1(C)C)O[C@@H]1O[C@H](CO[C@@H]2OC[C@@H](O)[C@H](O)[C@H]2O)[C@@H](O)[C@H](O)[C@H]1O,-6.11%,inactive,inactive,–,–,–
C[C@@H]1O[C@@H](OC(=O)Cc2ccccc2)[C@H](O)[C@H](O)[C@H]1O,17%,inactive,inactive,–,–,–
CC(=O)O[C@H]1[C@@H](O)[C@H](O[C@H]2[C@@H]3C=CO[C@@H](O[C@H]4O[C@@H](CO)[C@H](O)[C@@H](O)[C@@H]4O)[C@@H]3[C@@]3(CO)O[C@@H]23)O[C@@H](C)[C@@H]1OC(=O)/C=C/c1ccccc1,-17.9%,inactive,inactive,–,–,–
CC(=O)NC(C(=O)O[C@H]1CCC(C)(C)[C@@H]2CC=C3C(=O)OCC3(O)[C@@]12C)C(C)C (stereo partly specified),20.6%,inactive,inactive,–,–,–
Nc1nc2c(nc(Br)n2[C@@H]2O[C@@H]3COP(=O)(O)O[C@H]3[C@H]2O)c(=O)[nH]1,-14.3%,inactive,inactive,–,–,–
C[C@@H]1C[C@H](O[C@@H]2O[C@H](CO[C@@H]3OC[C@](O)(CO)[C@H]3O)[C@@H](O)[C@H](O)[C@H]2O)CC(C)(C)[C@H]1/C=C/[C@@H](C)O,-29.5%,inactive,inactive,–,–,–
CC(=O)O[C@H](C[C@@H](C)[C@H]1C(=O)[C@H](O)[C@@]2(C)[C@@H]3CCC4C(C)(C)[C@@H](O[C@@H]5OC[C@H](O)[C@H](O)[C@H]5O)CC[C@@]45C[C@@]35CC[C@]12C)[C@@H]1OC1(C)C (stereo partly specified),8.04%,inactive,inactive,–,–,–
COc1ccc(CN2CCN(C(c3ccc(F)cc3)c3ccc(F)cc3)CC2)c(OC)c1OC,-1.69% and -6.68%,inactive,inactive,–,–,–
